Reference: PubChem BioAssay (NCI)
The panel holds about 83,000 compounds, 20% with a hit somewhere; the sample as a whole holds those more often.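 Single-dose data. Exposure time 48 hours. Values below 10 considered active.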 Unmarked numbers belong to inactive results. Activity calls are given as the source filed them.

What was measured:
Assay in all cases: NCI-60 one-dose screen, 48 h (100 = growth as untreated, 0 = no growth, -100 = all killed)
Details in all cases: 10 µM unless noted
NCI-H23 lung = test system: NCI-H23 lung
NCI-H226 lung = test system: NCI-H226 lung
NCI-H322M lung = test system: NCI-H322M lung
HOP-62 NSCLC = test system: HOP-62 NSCLC
NCI-H460 lung = test system: NCI-H460 lung
HOP-92 NSCLC = test system: HOP-92 NSCLC
NCI-H522 lung = test system: NCI-H522 lung
A549/ATCC NSCLC = test system: A549/ATCC NSCLC
786-0 renal = test system: 786-0 renal
COLO 205 colon = test system: COLO 205 colon
DU-145 prostate = test system: DU-145 prostate
K-562 leukemia = test system: K-562 leukemia
MALME-3M melanoma = test system: MALME-3M melanoma
MDA-MB-231 breast = test system: MDA-MB-231 breast
RXF 393 renal = test system: RXF 393 renal
SF-268 CNS = test system: SF-268 CNS
SF-295 CNS = test system: SF-295 CNS
SF-539 CNS = test system: SF-539 CNS
UACC-257 melanoma = test system: UACC-257 melanoma
M14 melanoma = test system: M14 melanoma

COc1ccc(C(=O)Nc2cccc(C3CCc4c(cc(OC)c(OC)c4OC)O3)c2)cc1 (stereo not given) showed a growth (NCI-H23 lung) of 58.9%, a growth (NCI-H226 lung) of 30.1% and a growth (NCI-H322M lung) of 75.9%. It also gave a growth (HOP-62 NSCLC) of 39.8%, a growth (NCI-H460 lung) of 25.7% and a growth (HOP-92 NSCLC) of 61.3%. For the same compound, the growth (NCI-H522 lung) was 42.7%, the growth (A549/ATCC NSCLC) was 43.4% and the growth (786-0 renal) was 68.7%. For the same compound, the growth (COLO 205 colon) was 67.9%, the growth (DU-145 prostate) was 69.9% and the growth (K-562 leukemia) was 16.8%. The growth (MALME-3M melanoma) was 46.2%, the growth (MDA-MB-231 breast) was 63.1% and the growth (RXF 393 renal) was 81.1%. For the same compound, the growth (SF-268 CNS) was 52.7%, the growth (SF-295 CNS) was 42.2% and the growth (SF-539 CNS) was 61.3%. For the same compound, the growth (UACC-257 melanoma) was 52% and the growth (M14 melanoma) was 34.2%.

For COc1cc2nc(-c3ccc(Cl)cc3)cc(OCCCN3CCCCC3)c2cc1OC, the growth (NCI-H23 lung) was 64.7%, the growth (NCI-H226 lung) was -9.93% (active) and the growth (NCI-H322M lung) was 63.1%. It also gave a growth (HOP-62 NSCLC) of 54.7%, a growth (NCI-H460 lung) of 25.6% and a growth (HOP-92 NSCLC) of 34.2%. For the same compound, the growth (NCI-H522 lung) was 34%, the growth (A549/ATCC NSCLC) was 36% and the growth (786-0 renal) was 72.5%. It also gave a growth (COLO 205 colon) of 16.1%, a growth (DU-145 prostate) of 40.9% and a growth (K-562 leukemia) of 14.3%. The growth (MALME-3M melanoma) was 46.1%, the growth (MDA-MB-231 breast) was 27.4% and the growth (RXF 393 renal) was 39.1%. The growth (SF-268 CNS) was 57.5%, the growth (SF-295 CNS) was -51.3% (active) and the growth (SF-539 CNS) was 49.5%. The growth (UACC-257 melanoma) was -0.848% (active) and the growth (M14 melanoma) was -28.2% (active).

In the case of CCCCCCCCO/N=C\c1c2c(O)c3c(O)c(C)c4c(c3c1O)C(=O)C(C)(O/C=C\C(OC)C(C)C(OC(C)=O)C(C)C(O)C(C)C(O)C(C)/C=C\C=C(\C)C(=O)N2)O4 (stereo not given), the growth (NCI-H23 lung) is reported as 22.2%, the growth (NCI-H226 lung) is reported as 28% and the growth (NCI-H322M lung) is reported as 45.9%. The growth (HOP-62 NSCLC) was 36%, the growth (NCI-H460 lung) was 3.79% (active) and the growth (HOP-92 NSCLC) was -4.97% (active). For the same compound, the growth (NCI-H522 lung) was 5.64% (active), the growth (A549/ATCC NSCLC) was 17.4% and the growth (786-0 renal) was 27.9%. For the same compound, the growth (COLO 205 colon) was 4.9% (active), the growth (DU-145 prostate) was 32.9% and the growth (K-562 leukemia) was 16.7%. The growth (MALME-3M melanoma) was 40.7%, the growth (MDA-MB-231 breast) was 12.7% and the growth (RXF 393 renal) was 38.7%. The growth (SF-268 CNS) was 43.1%, the growth (SF-295 CNS) was 4.44% (active) and the growth (SF-539 CNS) was 42.9%. For the same compound, the growth (UACC-257 melanoma) was 8.62% (active) and the growth (M14 melanoma) was 27%.

In the case of O=C(N/N=C/c1cc2ccccc2n2nnnc12)Nc1ccccc1, the growth (NCI-H23 lung) is reported as 100%, the growth (NCI-H226 lung) is reported as 103% and the growth (NCI-H322M lung) is reported as 105%. It also gave a growth (HOP-62 NSCLC) of 100%, a growth (NCI-H460 lung) of 105% and a growth (HOP-92 NSCLC) of 105%. It also gave a growth (NCI-H522 lung) of 93.6%, a growth (A549/ATCC NSCLC) of 97.7% and a growth (786-0 renal) of 91.5%. The growth (COLO 205 colon) was 108%, the growth (DU-145 prostate) was 103% and the growth (K-562 leukemia) was 95.1%. For the same compound, the growth (MALME-3M melanoma) was 106%, the growth (MDA-MB-231 breast) was 105% and the growth (RXF 393 renal) was 103%. For the same compound, the growth (SF-268 CNS) was 101%, the growth (SF-295 CNS) was 104% and the growth (SF-539 CNS) was 106%. It also gave a growth (UACC-257 melanoma) of 111% and a growth (M14 melanoma) of 102%.

With O=C(c1nnc(Nc2ccccc2Br)o1)c1c[nH]c2ccccc12 the growth (NCI-H23 lung) was 88.1%, the growth (NCI-H226 lung) was 85.6% and the growth (NCI-H322M lung) was 94.6%. It also gave a growth (HOP-62 NSCLC) of 79.2%, a growth (NCI-H460 lung) of 99.2% and a growth (HOP-92 NSCLC) of 97.9%. The growth (NCI-H522 lung) was 98.2%, the growth (A549/ATCC NSCLC) was 88.2% and the growth (786-0 renal) was 103%. For the same compound, the growth (COLO 205 colon) was 98.9%, the growth (DU-145 prostate) was 107% and the growth (K-562 leukemia) was 112%. The growth (MALME-3M melanoma) was 105%, the growth (MDA-MB-231 breast) was 88.9% and the growth (RXF 393 renal) was 125%. The growth (SF-268 CNS) was 105%, the growth (SF-295 CNS) was 108% and the growth (SF-539 CNS) was 104%. For the same compound, the growth (UACC-257 melanoma) was 92.6% and the growth (M14 melanoma) was 92.5%.

Work on NC1[C@H](c2c[nH]c3ccccc23)c2c([nH]c3ccccc23)[C@H]1c1c[nH]c2ccccc12 (stereo not given in full) yielded a growth (NCI-H23 lung) of 85.7%, a growth (NCI-H226 lung) of 92.1% and a growth (NCI-H322M lung) of 91.6%. For the same compound, the growth (HOP-62 NSCLC) was 90.1%, the growth (NCI-H460 lung) was 97.1% and the growth (HOP-92 NSCLC) was 84.2%. It also gave a growth (NCI-H522 lung) of 88.5%, a growth (A549/ATCC NSCLC) of 90.6% and a growth (786-0 renal) of 96.4%. For the same compound, the growth (COLO 205 colon) was 110%, the growth (DU-145 prostate) was 95.3% and the growth (K-562 leukemia) was 90.8%. For the same compound, the growth (MALME-3M melanoma) was 88.9%, the growth (MDA-MB-231 breast) was 75.7% and the growth (RXF 393 renal) was 104%. It also gave a growth (SF-268 CNS) of 84.4%, a growth (SF-295 CNS) of 92.9% and a growth (SF-539 CNS) of 100%. For the same compound, the growth (UACC-257 melanoma) was 111% and the growth (M14 melanoma) was 92.3%.

Compound Cn1c2ccccc2c2c3c(c4c5ccccc5n(C)c4c21)C(=O)OC3 has a growth (NCI-H23 lung) of 97.6%, a growth (NCI-H226 lung) of 80.9% and a growth (NCI-H322M lung) of 87.6%. It also gave a growth (HOP-62 NSCLC) of 90.8%, a growth (NCI-H460 lung) of 97.6% and a growth (HOP-92 NSCLC) of 95.6%. For the same compound, the growth (NCI-H522 lung) was 88.8%, the growth (A549/ATCC NSCLC) was 104% and the growth (786-0 renal) was 102%. It also gave a growth (COLO 205 colon) of 107%, a growth (DU-145 prostate) of 104% and a growth (K-562 leukemia) of 94.2%. For the same compound, the growth (MALME-3M melanoma) was 109%, the growth (MDA-MB-231 breast) was 76.2% and the growth (RXF 393 renal) was 101%. It also gave a growth (SF-268 CNS) of 91.1%, a growth (SF-295 CNS) of 107% and a growth (SF-539 CNS) of 96.6%. It also gave a growth (UACC-257 melanoma) of 109% and a growth (M14 melanoma) of 103%.

With C=C(C)[C@@H]1CC[C@]2(C(=O)N3CCN(C)CC3)CC[C@]3(C)[C@H](CC[C@@H]4[C@@]5(C)CC[C@H](OCCC#N)C(C)(C)[C@@H]5CC[C@]43C)[C@@H]12 the growth (NCI-H23 lung) was 100%, the growth (NCI-H226 lung) was 89.4% and the growth (NCI-H322M lung) was 103%. It also gave a growth (HOP-62 NSCLC) of 108%, a growth (NCI-H460 lung) of 98.7% and a growth (HOP-92 NSCLC) of 93%. It also gave a growth (NCI-H522 lung) of 95.4%, a growth (A549/ATCC NSCLC) of 80% and a growth (786-0 renal) of 22%. The growth (COLO 205 colon) was 50.3%, the growth (DU-145 prostate) was 92.5% and the growth (K-562 leukemia) was 16.2%. For the same compound, the growth (MALME-3M melanoma) was 118%, the growth (MDA-MB-231 breast) was 65.8% and the growth (RXF 393 renal) was 47.4%. The growth (SF-268 CNS) was 90.5%, the growth (SF-295 CNS) was 115% and the growth (SF-539 CNS) was 102%. It also gave a growth (UACC-257 melanoma) of 107% and a growth (M14 melanoma) of 107%.
